Records with an inconclusive call do not appear. The source made the active and inactive calls. Calls follow the shape of the dose curve; as a rule, active = well fitted curve in the direction sought with a large enough effect in the repeat runs; inconclusive = weak or mixed curves; inactive = no such curve, though single readings can be large; an effect the other way counts as inactive or inconclusive.
Experiments:
[1] = qHTS RealTime-Glo MT Cell Viability Assay in HEK293 cells - 0 hour (AID 1224880); also: nearly all actives have a fitted effect of over 45% in size; also: potency is read from the fitted curve at half-maximal effect
Outline: (§1)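 Tox21 screen in HEK293 using RealTime-Glo MT chemistry, with cells and reagent co-dispensed. Luminescence proportional to viable cell number was captured at intervals during 40 h compound exposure at 37 C.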

[2] = A CellTox Green Cytotoxicity Assay to monitor cytotoxicity in HEK293 cells - 32 hour (AID 1224881); also: nearly all actives have a fitted effect of over 40% in size; also: potency is read from the fitted curve at half-maximal effect
Outline: (§2)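 Seeding of HEK293 cells together with cytotoxicity dye preceded a 5 h incubation at 37 C/5% CO2. Test compounds in DMSO were then added and fluorescence monitored across 40 h.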

[3] = A CellTox Green Cytotoxicity Assay to monitor cytotoxicity in HepG2 cells - 0 hour (AID 1224882); also: nearly all actives have a fitted effect of over 35% in size
Outline: (§3)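 Nonlytic assay: viable cells exclude the dye, so fluorescence scales with cell death. HepG2 at 600 cells/well, compounds added after 5 h, signal read across 40 h.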

[4] = A CellTox Green Cytotoxicity Assay to monitor cytotoxicity in HepG2 cells - 32 hour (AID 1224883); also: nearly all actives have a fitted effect of over 50% in size; also: potency is read from the fitted curve at half-maximal effect
Outline: as §3

[5] = A CellTox Green Cytotoxicity Assay to monitor cytotoxicity in HEK293 cells - 8 hour (AID 1224884); also: nearly all actives have a fitted effect of over 35% in size
Outline: as §2

[6] = qHTS RealTime-Glo MT Cell Viability Assay in HepG2 cells - 16 hour (AID 1224885); also: nearly all actives have a fitted effect of over 50% in size
Outline: (§4)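 HepG2 suspension premixed with RealTime-Glo reagents is plated at 600 cells per well and left 5 h at 37 C/5% CO2. Compounds in DMSO then go in, and bioluminescence reflecting viable cell number is recorded over 40 h.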

[7] = qHTS RealTime-Glo MT Cell Viability Assay in HEK293 cells - 24 hour (AID 1224886); also: nearly all actives have a fitted effect of over 50% in size; also: potency is read from the fitted curve at half-maximal effect
Outline: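 Reads taken at 0, 8, 16, 24, 32 and 40 h from the same wells. HEK293 cells (600/well) carried RealTime-Glo reagents from seeding, with compound added after a 5 h settle at 37 C.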

[8] = qHTS RealTime-Glo MT Cell Viability Assay in HEK293 cells - 8 hour (AID 1224887); also: nearly all actives have a fitted effect of over 50% in size; also: potency is read from the fitted curve at half-maximal effect
Outline: as §1

[9] = A CellTox Green Cytotoxicity Assay to monitor cytotoxicity in HEK293 cells - 16 hour (AID 1224888); also: nearly all actives have a fitted effect of over 35% in size
Outline: as §2

[10] = qHTS RealTime-Glo MT Cell Viability Assay in HepG2 cells - 0 hour (AID 1224889); also: nearly all actives have a fitted effect of over 50% in size; also: potency is read from the fitted curve at half-maximal effect
Outline: as §4

Measured: Potency

CC[N+](CC)(CCNC(=O)C(=O)NCC[N+](CC)(CC)Cc1ccccc1Cl)Cc1ccccc1Cl
inactive: all assays above

O=C(O)CCc1nc(-c2ccccc2)c(-c2ccccc2)o1
not listed: [10]
inactive: all other assays above

O=C1c2ccccc2C(=O)C1c1ccc(Br)cc1
inactive: all assays above

CC(=O)OCC(=O)NCCCOc1cccc(CN2CCCCC2)c1
not listed: [10]
inactive: all other assays above

O=C(O)C[C@H](NC(=O)OCc1ccccc1)C(=O)O
inactive: all assays above

C=C/C(C)=C/C/C=C(\C)CCC=C(C)C
not listed: [9] | [10]
inactive: all other assays above

CCOC(=O)[C@H](CCc1ccccc1)N[C@@H](C)C(=O)N(CC(=O)O)C1Cc2ccccc2C1
inactive: all assays above

Cc1cc(C)c(N)cc1C
inactive: all assays above

NNC(=O)CP(=O)(c1ccccc1)c1ccccc1
inactive: all assays above

O=[N+]([O-])c1ccc(Nc2ccc(Nc3ccccc3)c(S(=O)(=O)O)c2)c([N+](=O)[O-])c1
not listed: [10]
inactive: all other assays above

CC1=C(Br)C(=O)C(Br)=C/C1=C(/c1ccccc1S(=O)(=O)O)c1cc(Br)c(O)c(Br)c1C
active: [1] 33.3 µM | [10] 16.7 µM
inactive: all other assays above

OC(CCN1CCCC1)(c1ccccc1)C1CCCCC1 (stereo unspecified)
not listed: [10]
inactive: all other assays above

Cc1ccco1
inactive: all assays above

N#CCCN(CCO)CCO
not listed: [10]
inactive: all other assays above

Brc1cc(Br)c(Oc2cc(Br)c(Br)cc2Br)cc1Br
inactive: all assays above

CCOC(=O)/C=C/C(=O)OCC
inactive: all assays above

CCC(C)COC(C)=O (stereo unspecified)
not listed: [10]
inactive: all other assays above

Oc1cccc(Nc2ccccc2)c1
active: [7] 14.4 µM | [8] 11.4 µM
not listed: [10]
inactive: all other assays above

C=CC(C)(CCC=C(C)C)OC(=O)CC(C)C (stereo unspecified)
not listed: [10]
inactive: all other assays above

O=C1NCCN1CCO
inactive: all assays above

CC(=O)c1ccc([N+](=O)[O-])cc1
not listed: [10]
inactive: all other assays above

O=C(CCc1ccc(O)cc1)c1c(O)cc(O)cc1O
active: [1] 39.8 µM | [7] 39.8 µM | [8] 25.1 µM
not listed: [10]
inactive: all other assays above

CC(CCC(=O)O)C(=O)O (stereo unspecified)
not listed: [10]
inactive: all other assays above

CCCCCC[C@@H](O)C/C=C\CCCCCCCC(=O)O
inactive: all assays above

C1C[C@@H]2[C@H]3CC[C@H](C3)[C@@H]2C1
inactive: all assays above

O=C=Nc1ccc(Cl)c(Cl)c1
not listed: [10]
inactive: all other assays above

CCCCCCCC/C=C\CCCCCCCCCCCC(=O)O
inactive: all assays above

Cc1cscn1
not listed: [10]
inactive: all other assays above

CCC(=O)C1CC(C(C)C)CC=C1C (stereo unspecified)
inactive: all assays above

c1ccc(C[n+]2cccc3ccccc32)cc1
inactive: all assays above

CCCCC(CC)CN (stereo unspecified)
inactive: all assays above

COc1ccc(OC(=O)N(CC(=O)O)Cc2ccc(OCCc3nc(-c4ccccc4)oc3C)cc2)cc1
inactive: all assays above

CN(C)CCN1C(=O)c2ccccc2N(C)c2ccccc21
not listed: [10]
inactive: all other assays above

CN1C(C(=O)Nc2ccccn2)=C(O)c2sccc2S1(=O)=O
not listed: [10]
inactive: all other assays above

CCc1ccccc1
inactive: all assays above

O=c1[nH]ncc2ccccc12
inactive: all assays above

CC(O)c1ccccc1 (stereo unspecified)
not listed: [9] | [10]
inactive: all other assays above

CCCCCCCCOc1ccc(C(=O)O)cc1
inactive: all assays above

CN1CCCC(n2nc(Cc3ccc(Cl)cc3)c3ccccc3c2=O)CC1 (stereo unspecified)
active: [2] 30.1 µM | [4] 23.9 µM | [7] 8.49 µM | [8] 7.56 µM
inactive: all other assays above

CCC=CC#N
inactive: all assays above

O=C(OC(=O)c1ccccc1)c1ccccc1
inactive: all assays above

C[C@]1(Cn2ccnn2)[C@H](C(=O)O)N2C(=O)C[C@H]2S1(=O)=O
not listed: [7] | [10]
inactive: all other assays above

CC1(C)[C@H](C(=O)O)N2C(=O)C[C@H]2S1(=O)=O
inactive: all assays above

Cc1cc(C)cc(N)c1
not listed: [7]
inactive: all other assays above

C=C(C)CCCC(C)CCO (stereo unspecified)
not listed: [7]
inactive: all other assays above

O=C(/C=C/c1ccccc1)OCCc1ccccc1
not listed: [9]
inactive: all other assays above

Nc1ncnc2c1ncn2[C@H]1CC[C@@H](CO)O1
inactive: all assays above

Reference: PubChem BioAssay (Tox21)
